Shown are actives, neighbours in structure and some others; about 3.3% of the full set was active somewhere.
AmpC inh no detg = AmpC beta-lactamase inhibition without detergent; P00811; AmpC nitrocefin hydrolysis, absorbance 480 nm, 0.0001% Triton; Potency, µM (top dose mostly 57.1 µM), for the others: at the highest dose activity change, negative = inhibition, usual class: inhibitors; hit rate 0.52% among 330,000;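 note: plate controls were no compound for no effect and no enzyme for full effect; nearly all actives have a fitted effect of over 20% in size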
Target sequence (P00811 whole entry, looked up): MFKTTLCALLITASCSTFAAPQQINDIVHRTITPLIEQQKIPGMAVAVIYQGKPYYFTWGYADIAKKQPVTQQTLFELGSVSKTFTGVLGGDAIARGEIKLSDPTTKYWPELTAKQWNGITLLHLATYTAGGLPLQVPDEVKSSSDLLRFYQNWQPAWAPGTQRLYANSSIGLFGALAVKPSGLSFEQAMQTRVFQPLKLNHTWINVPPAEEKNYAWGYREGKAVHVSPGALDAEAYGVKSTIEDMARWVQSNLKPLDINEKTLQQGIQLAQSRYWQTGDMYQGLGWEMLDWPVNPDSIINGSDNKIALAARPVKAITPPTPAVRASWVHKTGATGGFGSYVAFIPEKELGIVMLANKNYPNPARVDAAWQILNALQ
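20 mM phosphate pH 7.0 + 0.01% (detergent screen) or 0.0001% Triton X-100; 5.3 nM AmpC reagent; cpd preinc 15 min RT; nitrocefin (800 uM stock) to start; A480 q20 s × 4 min; Activity was normalised to no-enzyme and no-compound control wells.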
Tb PYK inh = T. brucei pyruvate kinase inhibition. Q57TT1. TbPYK enzyme, Kinase-Glo Plus ATP luminescence, 45 min. Potency, µM (highest dose often 76.8 µM), for the others: top-dose activity, negative = inhibition, most hits filed as inhibitors. hit rate 0.12% among 410,000. AID 624173; note: % is set by controls: 0 for no effect and ±100 for the full control effect; nearly all actives have a fitted effect of over 50% in size
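T. brucei PYK with substrate was exposed to pin-transferred compounds across a concentration series, then started with 130 uM ADP (final). After 45 min at room temperature, Kinase-Glo Plus luminescence was read, normalized and curve-fitted.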
SARS PLpro yeast = inhibitors of SARS-CoV papain-like protease in yeast; Potency, µM (doses to about 32.9 µM), inactives show at the top dose activity, positive = growth rescue, most hits filed as activators; hit rate 0.19% among 330,000; S. cerevisiae expressing SARS-CoV PLpro, growth rescue; calls by dose curve; note: 0% is about no effect; nearly all actives have a fitted effect of over 55% in size
AmpC inh detg = AmpC beta-lactamase inhibition with detergent present | AmpC hydrolysis of nitrocefin, absorbance 480 nm, 0.01% Triton | Potency, µM (highest dose often 114 µM), for the others: at the top dose activity change, negative = inhibition, actives largely listed as inhibitors | hit rate 0.041% among 370,000 | AID 485294;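 note: 0% = no-compound wells and -100% = no-enzyme wells; nearly all actives have a fitted effect of over 25% in size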
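AmpC (5.3 nM in the dispensed reagent) in 20 mM phosphate pH 7.0 with 0.01% (detergent screen) or 0.0001% Triton X-100 was preincubated with compounds for 15 min at room temperature. Nitrocefin was then added from an 800 uM solution, and hydrolysis was followed at 480 nm.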
RE007 growth inh = less growth of the S. pombe RE007 Vpr strain; S. pombe RE007 Vpr strain, BacTiter-Glo ATP luminescence, 24 h; Potency, µM (titrated, usually from 92.2 µM), without a hit: at the top dose activity change, negative = less growth, most hits filed as inhibitors; AID 651644; hit rate 0.21% among 360,000; active = well fitted falling curve with a large enough effect; inconclusive = small, poorly fitted or top-dose-only effect; inactive = no such curve, though single readings can be large or run the other way; note: % is set by controls: 0 for no effect and ±100 for the full control effect; nearly all actives have a fitted effect of over 50% in size
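Fission yeast strain RE007, carrying one chromosomally integrated HIV-1 vpr copy, was seeded at OD 0.01 in PMG+AL medium with 23 nL pinned compound. After 24 h at 30 °C and 99% humidity, viability was read by BacTiter-Glo luminescence.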
Sm TGR inh = blocks Schistosoma mansoni thioredoxin glutathione reductase | Q962Y6 | purified TGR, DTNB reduction, TNB absorbance 405 nm | Potency, µM (top dose mostly 114 µM), for inactives: at the highest dose activity change, negative = inhibition, most hits filed as inhibitors | hit rate 3% among 360,000 | AID 485364; note: % is set by controls: 0 for no effect and ±100 for the full control effect; nearly all actives have a fitted effect of over 60% in size
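First, TGR (20 nM dispensed) and NADPH were mixed with compound. Second, a 15 min room-temperature incubation followed. Third, further NADPH and then DTNB were added to start the reaction. Finally, TNB absorbance was monitored kinetically.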
Starred values were filed as active, the others as inactive; ? = inconclusive; nt = no result given; [ ] = dose if it differs, or a comment. Unless noted, calls come from the whole dose curve; as a rule, active = well fitted curve in the direction sought with a large enough effect; inconclusive = small, poorly fitted or top-dose-only effect, or another doubt; inactive = no such curve, though single readings can be large; an effect the other way counts as inactive or inconclusive. Potency is the fitted concentration of half-maximal effect.

SMILES	AmpC inh no detg	Tb PYK inh	SARS PLpro yeast	AmpC inh detg	RE007 growth inh	Sm TGR inh
Cc1nc2nc(SCC(=O)c3cccc([N+](=O)[O-])c3)[nH]c2cc1Br	-42%	-13%	3%	3%	0%	-23%
CCN(CC)S(=O)(=O)c1cc(C)ccc1NC(=S)Nc1cccnc1	-44%	-3%	0%	-11%	1%	22µM*
COc1ccc(-c2nn(CCC#N)cc2C=C(C#N)C#N)cc1	1%	7%	1%	-1%	-4%	25µM*
CC(C)(O)C1Cc2cc(/C=C/C(=O)O)c(O)cc2O1 (stereo not given)	-16%	?	-1%	3%	?	0.22µM*
CC1(C)Cc2c(C#N)c(NCCN3CCOCC3)nc(-c3ccco3)c2CO1	129%	-6%	-1%	?	-7%	35µM*
COc1ccc(CCNC(=O)c2c(C)oc3ncn(CC(C)C)c(=O)c23)cc1OC	nt	-2%	nt	-6%	nt	-2%
Cc1ccc(C(=O)Nc2nnc(-c3ccco3)o2)cc1	0%	-9%	-24%	-1%	19%	-4%
CCOC(=O)CC(c1ccc(N)cc1)n1c(C)ccc1C (stereo not given)	39%	2%	-2%	7%	4%	?
Cc1ccccc1S(=O)(=O)Nc1nc2ccccc2nc1Cl	13%	0%	6%	2%	-2%	-2%
O=C(O)CCc1ccc(-c2cccs2)n1CC1CCCO1 (stereo not given)	-16%	0%	-1%	-6%	-12%	8.9µM*
COc1ccc(N(CC(=O)NCCSCc2ccco2)S(=O)(=O)c2ccccc2)cc1Cl	-18%	-9%	-3%	4%	7%	18µM*
O=C1c2nc3cc(-c4ccco4)[nH]n3c(=O)c2CN1Cc1ccccc1	-39%	-4%	3%	1%	-5%	20µM*
COc1ccc(C(=O)n2nc(-c3ccco3)nc2N)cc1	-16%	-5%	-10%	5%	-13%	32µM*
Cc1cccc(-n2c(CNC(=O)c3ccc(S(=O)(=O)N4CCCCC4)cc3)n[nH]c2=S)c1	-21%	7.9µM*	-4%	-9%	5%	-3%
COc1ccc(S(=O)(=O)NNC(=O)c2ccc(-n3c(C)ccc3C)cc2)cc1	-50%	4%	-1%	-15%	4%	10µM*
C/C=C\C=C\C(=O)N1CC2(CC(c3cccc(NC(=O)COc4ccc(Cl)cc4)c3)=NO2)C[C@H]1C(N)=O (stereo not given in full)	164%	-21%	2%	-4%	9%	7.1µM*
COc1ccc(CCNc2oc(-c3ccccc3OC)nc2C#N)cc1	-3%	-5%	-15%	?	8%	14µM*
COc1ccc(NC(=O)CCN2CCCC(C)C2)cc1 (stereo not given)	-13%	4%	3%	2%	-11%	89µM*
O=[N+]([O-])c1cc(Br)cc(C=Nc2ccc3c(c2)OCO3)c1O	-43%	-9%	-5%	0%	-18%	18µM*
Oc1c(C(c2ccccc2)N2CCC3(CC2)OCCO3)sc2nc(-c3ccco3)nn12 (stereo not given)	nt	-9%	nt	-1%	nt	0%
CCOP(=O)(OCC)C(C)(C)NC(=O)c1cc([N+](=O)[O-])cc([N+](=O)[O-])c1	-1%	3%	3%	-2%	20%	-7%
Cc1ccc(N(CC(=O)NCCSCc2ccco2)S(=O)(=O)c2ccc(C)cc2)cc1	-43%	0%	-1%	0%	-19%	1%
CC(=O)N(\C=C/C=C/C=C1\Sc2ccccc2C1=O)c1ccccc1	?	-14%	2%	-8%	-6%	16µM*
CCn1c(-c2cccn(Cc3ccc(Cl)cc3Cl)c2=O)n[nH]c1=S	-15%	5.6µM*	-1%	0%	21%	4%
CCOC(=O)CSc1nnc(-c2c[nH]c3ccccc23)n1CC	-7%	-2%	-5%	-1%	-3%	-2%
SMILES	AmpC inh no detg	Tb PYK inh	SARS PLpro yeast	AmpC inh detg	RE007 growth inh	Sm TGR inh
Cc1ccc(C(=O)CCS(=O)(=O)c2ccc(Cl)cc2)cc1	-5%	-2%	0%	3%	-15%	0.35µM*
CCn1ncc(CNC(=O)CCCSc2nc(-c3ccco3)cc(C(F)(F)F)n2)c1C	206%	1%	14%	0%	-12%	40µM*
O=c1c2cccnc2n(Cc2ccc(Cl)cc2)c(=O)n1Cc1ccc(F)cc1	nt	5%	nt	13%	nt	-2%
CN(C)S(=O)(=O)c1ccc2c(c1)nnn2CCNC(=O)Nc1ccc(Br)cc1	nt	3%	nt	15%	nt	2%
COc1ccccc1NC(=S)NCc1ccco1	-7%	-2%	-9%	-4%	-14%	35µM*
O=C(CSc1ccc2ccccc2c1)N1CCN(c2ccc(O)cc2)CC1	-22%	?	-3%	4%	11%	50µM*
Cc1[nH][nH]c(=O)c1C(c1ccc(-c2cccc(C(=O)O)c2)o1)c1c(C)[nH][nH]c1=O	-14%	-9%	0%	7%	2%	?
COC(=O)c1c(N2C(=O)Nc3ccccc3N2O)sc2c1CCCC2	-30%	1%	11%	-12%	7%	-14%
O=C(COC(=O)Cc1c(Cl)cccc1Cl)NCc1ccco1	-21%	6%	5%	nt	-3%	nt
CCOC(=O)CC(=O)CSc1ccc2nnc(-c3ccccc3)n2n1	0.16µM*	-9%	-3%	2%	11%	-28%
O=C(CC1SC(=O)N(c2ccccc2)C1=O)Nc1cccc2ccccc12 (stereo not given)	18µM*	-27%	2%	-4%	1%	?
O=C(OCCCc1cc2ccccc2c(=O)o1)c1ccc(F)cc1	-10%	-1%	-1%	3%	-13%	35µM*
N#CC(C#N)=NNc1ccc([N+](=O)[O-])cc1	-16%	-12%	-14%	4%	6%	25µM*
Cc1ccc(C2=NN(C(=O)c3cccs3)C(c3ccccc3O)C2)cc1 (stereo not given)	7.9µM*	-6%	0%	-4%	4%	nt
CC1=C(C#N)C(=O)NC(=O)/C1=C\c1ccc(-c2ccc(C)cc2[N+](=O)[O-])o1	-40%	-14%	-2%	-1%	-18%	8.9µM*
COc1ccc(/C=C2/C(=O)N(Cc3ccco3)C(=O)N(C(C)C)C2=O)cc1	-28%	1%	4%	-7%	-12%	-2%
COc1ccc(OC)c(NC(=O)CCc2nc(-c3ccc(C)cc3)no2)c1	nt	5%	nt	14%	nt	-3%
Cn1c(/N=C/c2c(O)ccc3ccccc23)nc2ccccc21	-25%	-6%	?	5%	-10%	10µM*
CCC(=O)Nc1nc(C)c(-c2csc(Nc3cccc(O)c3)n2)s1	16µM*	-2%	0%	?	-11%	-18%
CC(C)CN(CC(C)C)S(=O)(=O)c1ccc(C(=O)Nc2sc3c(c2C(N)=O)CCN(C(C)C)C3)cc1	nt	2%	nt	5%	nt	6%
CCN(CC)S(=O)(=O)c1ccc(C(=O)/C=C/c2ccc(-c3ccc([N+](=O)[O-])cc3)o2)cc1	-33%	-7%	-1%	-1%	-15%	16µM*
CC(=O)C1=C(C)OC(N)=C(C#N)C1c1cc([N+](=O)[O-])ccc1Cl (stereo not given)	-11%	-7%	1%	-6%	3%	22µM*
Cc1cccc(-n2nc3c(c2NC(=O)c2ccco2)CSC3)c1C	-22%	-24%	-2%	2%	-3%	45µM*

Bioassay records (PubChem)
